# Laboratory results: publication PMC7862700, “An all-to-all approach to the identification of sequence-specific readers for epigenetic DNA modifications on cytosine”
# Tests used:
# Test in all cases: DAPPL (digital affinity profiling via proximity ligation, sequencing); 10 mM Tris-HCl pH 7.5, 50 mM NaCl, 1 mM DTT, 4% glycerol, room temperature, 30 min; GST-TFs on glutathione beads, 16-mer random dsDNA library, 0.1% formaldehyde crosslink after washing; high values mean tight binding
# FLI1 = molecular target: T1, FLI1 (Homo sapiens, UniProt Q01543 1-452); conditions: protein: recombinant; tags: N-terminal GST; dsDNA, one strand shown
# T1 sequence: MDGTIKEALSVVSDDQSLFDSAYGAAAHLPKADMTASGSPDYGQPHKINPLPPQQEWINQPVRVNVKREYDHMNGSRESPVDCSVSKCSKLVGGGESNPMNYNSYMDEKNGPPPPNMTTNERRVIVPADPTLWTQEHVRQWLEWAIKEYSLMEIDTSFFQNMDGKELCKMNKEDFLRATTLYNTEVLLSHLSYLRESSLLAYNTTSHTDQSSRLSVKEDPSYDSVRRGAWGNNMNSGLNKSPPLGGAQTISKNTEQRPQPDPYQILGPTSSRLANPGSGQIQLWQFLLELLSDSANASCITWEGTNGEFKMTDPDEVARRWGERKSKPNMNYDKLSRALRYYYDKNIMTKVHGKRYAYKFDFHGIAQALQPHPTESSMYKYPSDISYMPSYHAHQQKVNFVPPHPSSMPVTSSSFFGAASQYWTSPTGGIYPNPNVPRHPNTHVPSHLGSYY
# Method in brief: (§1)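 GST fusions of human transcription factors were expressed in yeast and captured with glutathione beads. Once given DNA barcodes and pooled alongside a tag-only sample, they were incubated for 30 min at room temperature with 200 nmole of a random double-stranded 16-mer DNA library in Tris/NaCl/DTT/glycerol buffer, then washed, crosslinked (0.1% formaldehyde), proximity-ligated, PCR-amplified and sequenced on an Illumina NextSeq500. The binding signal of each hexamer is its read frequency for a factor divided by its frequency for the tag-only sample.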
# ELK1 = molecular target: T2, ELK1 (Homo sapiens, UniProt P19419 1-428); conditions: protein: recombinant; tags: N-terminal GST; dsDNA, one strand shown
# T2 sequence: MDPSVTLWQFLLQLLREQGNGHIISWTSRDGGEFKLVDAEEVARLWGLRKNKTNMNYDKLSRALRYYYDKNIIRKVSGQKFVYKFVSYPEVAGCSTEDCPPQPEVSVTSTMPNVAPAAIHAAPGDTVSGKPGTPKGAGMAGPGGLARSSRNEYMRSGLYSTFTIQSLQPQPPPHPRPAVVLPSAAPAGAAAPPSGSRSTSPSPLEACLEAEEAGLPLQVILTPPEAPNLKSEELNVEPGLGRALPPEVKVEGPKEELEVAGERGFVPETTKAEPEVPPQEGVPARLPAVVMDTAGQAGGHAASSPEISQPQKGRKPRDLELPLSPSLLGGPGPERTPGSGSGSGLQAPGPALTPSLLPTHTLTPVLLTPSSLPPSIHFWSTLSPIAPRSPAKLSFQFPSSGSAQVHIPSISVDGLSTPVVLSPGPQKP
# Method in brief: as §1
# GABPA = molecular target: T3, GABPA (Homo sapiens, UniProt Q06546 1-454); conditions: protein: recombinant; tags: N-terminal GST; dsDNA, one strand shown
# T3 sequence: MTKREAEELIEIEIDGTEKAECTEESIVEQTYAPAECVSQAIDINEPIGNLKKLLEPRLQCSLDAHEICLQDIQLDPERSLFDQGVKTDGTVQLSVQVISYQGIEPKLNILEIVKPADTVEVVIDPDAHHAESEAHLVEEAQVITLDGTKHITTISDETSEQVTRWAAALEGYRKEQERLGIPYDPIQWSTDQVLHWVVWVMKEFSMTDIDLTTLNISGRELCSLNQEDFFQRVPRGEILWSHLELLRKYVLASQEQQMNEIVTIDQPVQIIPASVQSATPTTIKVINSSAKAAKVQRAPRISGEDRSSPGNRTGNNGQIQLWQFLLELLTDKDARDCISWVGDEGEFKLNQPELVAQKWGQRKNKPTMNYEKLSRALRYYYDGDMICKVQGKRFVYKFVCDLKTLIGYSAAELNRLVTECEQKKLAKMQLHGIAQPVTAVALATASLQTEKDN
# Method in brief: as §1
# ERG = molecular target: T4, ERG (Homo sapiens, UniProt P11308 1-479); conditions: protein: recombinant; tags: N-terminal GST; dsDNA, one strand shown
# T4 sequence: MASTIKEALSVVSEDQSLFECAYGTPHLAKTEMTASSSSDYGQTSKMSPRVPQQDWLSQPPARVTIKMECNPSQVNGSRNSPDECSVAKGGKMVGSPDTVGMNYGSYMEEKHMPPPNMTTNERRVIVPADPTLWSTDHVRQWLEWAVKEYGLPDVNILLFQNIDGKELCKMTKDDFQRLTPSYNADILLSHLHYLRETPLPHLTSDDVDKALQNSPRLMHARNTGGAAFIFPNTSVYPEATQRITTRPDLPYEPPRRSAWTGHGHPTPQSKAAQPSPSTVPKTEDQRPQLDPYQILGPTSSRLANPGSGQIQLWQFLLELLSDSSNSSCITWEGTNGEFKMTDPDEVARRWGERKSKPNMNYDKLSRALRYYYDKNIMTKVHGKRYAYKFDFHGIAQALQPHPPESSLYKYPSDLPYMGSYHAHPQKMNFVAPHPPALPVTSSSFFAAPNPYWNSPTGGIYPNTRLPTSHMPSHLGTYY
# Method in brief: as §1
# ELF1 = ELF1 (Homo sapiens, UniProt P32519 1-619); conditions: protein: recombinant; tags: N-terminal GST; dsDNA, one strand shown
# Method in brief: as §1
# EHF = molecular target: T5, EHF (Homo sapiens, UniProt Q9NZC4 1-300); conditions: protein: recombinant; tags: N-terminal GST; dsDNA, one strand shown
# T5 sequence: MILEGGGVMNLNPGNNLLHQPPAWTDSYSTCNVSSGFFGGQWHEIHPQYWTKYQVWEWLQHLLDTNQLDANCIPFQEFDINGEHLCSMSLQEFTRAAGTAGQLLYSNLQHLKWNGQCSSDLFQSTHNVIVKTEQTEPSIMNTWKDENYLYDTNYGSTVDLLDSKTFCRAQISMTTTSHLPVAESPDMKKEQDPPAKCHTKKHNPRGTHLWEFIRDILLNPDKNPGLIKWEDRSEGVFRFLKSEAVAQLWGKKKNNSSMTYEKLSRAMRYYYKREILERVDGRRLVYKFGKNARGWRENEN
# Method in brief: as §1
# SPI1 = SPI1 (Homo sapiens, UniProt P17947 1-270); conditions: protein: recombinant; tags: N-terminal GST; dsDNA, one strand shown
# Method in brief: as §1
# SPIB = SPIB (Homo sapiens, UniProt Q01892 1-262); conditions: protein: recombinant; tags: N-terminal GST; dsDNA, one strand shown
# Method in brief: as §1
# ELK3 = molecular target: T6, ELK3 (Homo sapiens, UniProt P41970 1-407); conditions: protein: recombinant; tags: N-terminal GST; dsDNA, one strand shown
# T6 sequence: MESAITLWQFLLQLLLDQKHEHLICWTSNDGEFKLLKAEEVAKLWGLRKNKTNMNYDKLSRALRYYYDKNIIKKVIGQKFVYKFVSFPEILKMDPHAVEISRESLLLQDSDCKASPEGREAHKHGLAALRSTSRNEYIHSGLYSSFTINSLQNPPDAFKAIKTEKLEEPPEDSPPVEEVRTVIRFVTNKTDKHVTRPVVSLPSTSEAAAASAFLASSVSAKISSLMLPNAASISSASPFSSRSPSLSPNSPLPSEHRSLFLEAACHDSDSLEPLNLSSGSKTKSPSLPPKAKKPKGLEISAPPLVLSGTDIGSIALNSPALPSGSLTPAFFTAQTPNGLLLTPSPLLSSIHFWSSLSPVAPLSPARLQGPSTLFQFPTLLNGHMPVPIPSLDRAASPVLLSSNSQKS
# Method in brief: as §1
# FEV = molecular target: T7, FEV (Homo sapiens, UniProt Q99581 1-238); conditions: protein: recombinant; tags: N-terminal GST; dsDNA, one strand shown
# T7 sequence: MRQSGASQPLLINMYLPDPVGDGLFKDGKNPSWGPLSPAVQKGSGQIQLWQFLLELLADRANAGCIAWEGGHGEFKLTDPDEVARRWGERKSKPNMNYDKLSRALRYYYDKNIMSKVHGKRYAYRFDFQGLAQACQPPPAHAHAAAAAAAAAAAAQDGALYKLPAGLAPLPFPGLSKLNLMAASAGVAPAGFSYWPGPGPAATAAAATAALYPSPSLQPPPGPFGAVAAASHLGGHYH
# Method in brief: as §1
# ETV5 = ETV5 (Homo sapiens, UniProt P41161 1-510); conditions: protein: recombinant; tags: N-terminal GST; dsDNA, one strand shown
# Method in brief: as §1
# HSF1 = HSF1 (Homo sapiens, UniProt Q00613 1-529); conditions: protein: recombinant; tags: N-terminal GST; chain copies: 3; dsDNA, one strand shown
# Method in brief: as §1
# SPIC = molecular target: T8, SPIC (Homo sapiens, UniProt Q8N5J4 1-248); conditions: protein: recombinant; tags: N-terminal GST; dsDNA, one strand shown
# T8 sequence: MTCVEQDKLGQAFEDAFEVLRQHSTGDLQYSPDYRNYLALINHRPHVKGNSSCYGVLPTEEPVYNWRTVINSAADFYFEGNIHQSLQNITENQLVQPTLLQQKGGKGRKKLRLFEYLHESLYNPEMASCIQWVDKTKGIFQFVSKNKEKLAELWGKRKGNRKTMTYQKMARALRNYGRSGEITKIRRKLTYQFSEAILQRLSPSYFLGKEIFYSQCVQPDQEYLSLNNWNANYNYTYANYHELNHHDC
# Method in brief: as §1
# ELF4 = ELF4 (Homo sapiens, UniProt Q99607 1-663); conditions: protein: recombinant; tags: N-terminal GST; dsDNA, one strand shown
# Method in brief: as §1
# ELK4 = molecular target: T9, ELK4 (Homo sapiens, UniProt P28324-2 1-405); conditions: protein: recombinant; tags: N-terminal GST; dsDNA, one strand shown
# T9 sequence: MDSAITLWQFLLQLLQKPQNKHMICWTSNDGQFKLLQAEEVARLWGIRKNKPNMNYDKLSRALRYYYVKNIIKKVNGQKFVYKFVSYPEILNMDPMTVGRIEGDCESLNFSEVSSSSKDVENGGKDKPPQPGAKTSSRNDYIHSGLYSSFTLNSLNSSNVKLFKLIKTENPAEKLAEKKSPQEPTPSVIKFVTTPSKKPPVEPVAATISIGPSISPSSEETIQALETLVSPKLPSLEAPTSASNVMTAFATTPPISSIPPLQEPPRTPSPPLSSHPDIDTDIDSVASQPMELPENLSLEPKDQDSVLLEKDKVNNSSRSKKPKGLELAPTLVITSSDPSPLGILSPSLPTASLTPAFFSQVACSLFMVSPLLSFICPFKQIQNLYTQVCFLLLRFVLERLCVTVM
# Method in brief: as §1
# ETV2 = molecular target: T10, ETV2 (Homo sapiens, UniProt O00321 1-342); conditions: protein: recombinant; tags: N-terminal GST; dsDNA, one strand shown
# T10 sequence: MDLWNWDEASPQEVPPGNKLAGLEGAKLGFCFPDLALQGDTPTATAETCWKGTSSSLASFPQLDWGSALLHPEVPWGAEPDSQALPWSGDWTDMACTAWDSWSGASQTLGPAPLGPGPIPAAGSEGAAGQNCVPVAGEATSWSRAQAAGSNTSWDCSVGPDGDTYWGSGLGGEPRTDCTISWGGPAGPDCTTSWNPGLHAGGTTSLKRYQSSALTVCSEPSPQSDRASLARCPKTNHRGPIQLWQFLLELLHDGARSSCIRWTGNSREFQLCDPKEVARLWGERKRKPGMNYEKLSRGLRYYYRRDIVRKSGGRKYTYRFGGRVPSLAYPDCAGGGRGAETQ
# Method in brief: as §1
# ELF3 = molecular target: T11, ELF3 (Homo sapiens, UniProt P78545 1-371); conditions: protein: recombinant; tags: N-terminal GST; dsDNA, one strand shown
# T11 sequence: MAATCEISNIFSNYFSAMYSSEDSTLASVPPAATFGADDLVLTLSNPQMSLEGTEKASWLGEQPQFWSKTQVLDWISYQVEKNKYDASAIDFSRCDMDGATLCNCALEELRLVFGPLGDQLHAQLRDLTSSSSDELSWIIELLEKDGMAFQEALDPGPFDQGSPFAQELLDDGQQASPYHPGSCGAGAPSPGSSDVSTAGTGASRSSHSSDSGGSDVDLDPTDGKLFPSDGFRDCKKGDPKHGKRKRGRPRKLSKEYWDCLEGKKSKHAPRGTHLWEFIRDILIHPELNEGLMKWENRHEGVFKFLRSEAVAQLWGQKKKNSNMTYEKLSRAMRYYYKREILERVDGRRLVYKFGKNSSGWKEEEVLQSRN
# Method in brief: as §1
# CRX = CRX (Homo sapiens, UniProt O43186 1-299); conditions: protein: recombinant; tags: N-terminal GST; dsDNA, one strand shown
# Method in brief: as §1
# ETV1 = ETV1 (Homo sapiens, UniProt P50549 1-477); conditions: protein: recombinant; tags: N-terminal GST; dsDNA, one strand shown
# Method in brief: as §1
# HSF1, sequence (Q00613 whole entry): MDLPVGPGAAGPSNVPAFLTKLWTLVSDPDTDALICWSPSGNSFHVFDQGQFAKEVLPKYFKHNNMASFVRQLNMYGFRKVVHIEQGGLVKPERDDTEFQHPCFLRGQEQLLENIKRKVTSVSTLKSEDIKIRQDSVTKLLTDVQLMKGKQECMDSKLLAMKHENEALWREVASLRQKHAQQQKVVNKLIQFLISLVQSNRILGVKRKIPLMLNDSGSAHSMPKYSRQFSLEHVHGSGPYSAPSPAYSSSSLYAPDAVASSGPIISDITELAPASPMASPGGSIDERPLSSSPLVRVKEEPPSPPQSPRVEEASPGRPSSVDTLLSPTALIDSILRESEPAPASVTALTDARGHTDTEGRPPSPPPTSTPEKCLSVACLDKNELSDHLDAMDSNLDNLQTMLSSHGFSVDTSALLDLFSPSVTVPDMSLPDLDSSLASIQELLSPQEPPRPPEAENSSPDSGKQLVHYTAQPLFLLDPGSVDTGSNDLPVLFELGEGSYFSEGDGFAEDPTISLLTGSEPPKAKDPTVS
# SPIB, sequence (Q01892 whole entry): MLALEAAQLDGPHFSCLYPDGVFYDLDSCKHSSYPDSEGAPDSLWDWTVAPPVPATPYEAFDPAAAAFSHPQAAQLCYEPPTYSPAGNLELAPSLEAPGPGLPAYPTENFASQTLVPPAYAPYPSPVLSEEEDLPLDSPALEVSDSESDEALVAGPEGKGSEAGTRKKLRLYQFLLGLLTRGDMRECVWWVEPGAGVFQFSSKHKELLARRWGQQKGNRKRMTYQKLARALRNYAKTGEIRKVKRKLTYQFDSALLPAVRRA
# ETV1, sequence (P50549 whole entry): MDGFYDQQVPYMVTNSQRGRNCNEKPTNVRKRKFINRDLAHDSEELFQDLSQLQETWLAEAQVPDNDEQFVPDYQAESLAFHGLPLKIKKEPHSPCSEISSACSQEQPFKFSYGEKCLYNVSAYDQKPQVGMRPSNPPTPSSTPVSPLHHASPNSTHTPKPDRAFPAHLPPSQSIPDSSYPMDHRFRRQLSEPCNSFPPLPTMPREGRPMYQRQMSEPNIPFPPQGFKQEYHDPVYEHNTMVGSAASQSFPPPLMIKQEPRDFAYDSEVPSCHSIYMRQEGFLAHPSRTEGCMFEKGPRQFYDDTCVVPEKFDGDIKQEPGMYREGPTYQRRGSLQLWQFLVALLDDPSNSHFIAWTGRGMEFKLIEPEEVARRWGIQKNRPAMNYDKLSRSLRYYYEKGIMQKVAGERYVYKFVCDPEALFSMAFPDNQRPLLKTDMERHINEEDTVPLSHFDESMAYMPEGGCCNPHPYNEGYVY
# ELF1, sequence (P32519 whole entry): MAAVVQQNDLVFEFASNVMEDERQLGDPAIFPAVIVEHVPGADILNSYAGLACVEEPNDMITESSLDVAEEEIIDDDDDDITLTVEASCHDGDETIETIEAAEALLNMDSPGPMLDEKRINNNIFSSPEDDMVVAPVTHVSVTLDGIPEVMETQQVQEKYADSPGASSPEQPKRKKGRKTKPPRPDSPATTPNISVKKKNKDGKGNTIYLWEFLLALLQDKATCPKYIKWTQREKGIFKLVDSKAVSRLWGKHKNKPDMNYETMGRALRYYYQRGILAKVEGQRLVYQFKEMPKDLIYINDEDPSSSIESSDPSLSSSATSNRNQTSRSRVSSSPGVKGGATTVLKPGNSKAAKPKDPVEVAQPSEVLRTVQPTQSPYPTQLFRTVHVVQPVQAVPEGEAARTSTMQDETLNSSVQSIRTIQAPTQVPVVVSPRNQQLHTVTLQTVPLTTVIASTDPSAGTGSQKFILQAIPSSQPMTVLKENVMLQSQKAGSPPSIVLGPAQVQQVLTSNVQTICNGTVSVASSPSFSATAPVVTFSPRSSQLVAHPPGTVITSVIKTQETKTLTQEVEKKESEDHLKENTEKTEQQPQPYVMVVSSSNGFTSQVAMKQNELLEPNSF
# ETV5, sequence (P41161 whole entry): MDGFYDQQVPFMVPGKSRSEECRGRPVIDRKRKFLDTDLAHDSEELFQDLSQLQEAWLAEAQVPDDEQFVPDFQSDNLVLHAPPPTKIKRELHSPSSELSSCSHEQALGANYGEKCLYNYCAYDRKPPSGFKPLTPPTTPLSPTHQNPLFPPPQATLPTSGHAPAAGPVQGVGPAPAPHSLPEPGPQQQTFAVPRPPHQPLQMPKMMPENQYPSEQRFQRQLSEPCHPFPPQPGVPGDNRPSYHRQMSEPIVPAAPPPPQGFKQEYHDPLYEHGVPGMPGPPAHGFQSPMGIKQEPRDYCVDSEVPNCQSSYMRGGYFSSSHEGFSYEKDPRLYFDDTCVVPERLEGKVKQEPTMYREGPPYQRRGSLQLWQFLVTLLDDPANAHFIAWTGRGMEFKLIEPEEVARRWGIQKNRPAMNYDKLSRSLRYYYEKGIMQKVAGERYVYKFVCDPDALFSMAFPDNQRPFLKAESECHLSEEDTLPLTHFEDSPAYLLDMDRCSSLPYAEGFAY
# ELF4, sequence (Q99607 whole entry): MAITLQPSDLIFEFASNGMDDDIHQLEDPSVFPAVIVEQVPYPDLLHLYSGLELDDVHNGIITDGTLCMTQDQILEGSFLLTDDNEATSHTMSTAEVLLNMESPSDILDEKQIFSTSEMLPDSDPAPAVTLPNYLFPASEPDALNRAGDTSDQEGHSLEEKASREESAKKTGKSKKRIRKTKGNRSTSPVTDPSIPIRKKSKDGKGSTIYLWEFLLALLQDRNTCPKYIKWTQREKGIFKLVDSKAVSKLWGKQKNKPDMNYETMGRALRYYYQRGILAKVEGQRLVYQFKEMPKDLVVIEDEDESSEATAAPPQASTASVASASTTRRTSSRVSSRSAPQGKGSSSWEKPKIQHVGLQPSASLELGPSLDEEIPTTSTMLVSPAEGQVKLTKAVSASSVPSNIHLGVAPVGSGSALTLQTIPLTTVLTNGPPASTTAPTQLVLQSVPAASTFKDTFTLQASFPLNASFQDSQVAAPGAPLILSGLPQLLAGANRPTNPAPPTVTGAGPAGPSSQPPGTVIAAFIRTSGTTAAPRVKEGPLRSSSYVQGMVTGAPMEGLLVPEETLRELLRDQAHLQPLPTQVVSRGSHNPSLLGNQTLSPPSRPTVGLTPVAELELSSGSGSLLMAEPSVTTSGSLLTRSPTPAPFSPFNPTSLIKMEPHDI
# CRX, sequence (O43186 whole entry): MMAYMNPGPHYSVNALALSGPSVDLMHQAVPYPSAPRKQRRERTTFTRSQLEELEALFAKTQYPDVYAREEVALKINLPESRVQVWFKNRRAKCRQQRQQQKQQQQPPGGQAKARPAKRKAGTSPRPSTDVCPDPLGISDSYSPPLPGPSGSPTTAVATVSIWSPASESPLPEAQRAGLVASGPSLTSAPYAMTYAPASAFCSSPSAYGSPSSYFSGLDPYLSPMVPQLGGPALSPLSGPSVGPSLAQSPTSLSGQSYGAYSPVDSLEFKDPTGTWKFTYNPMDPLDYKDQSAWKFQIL
sequence,measurement,setting,value
TGACAA,binding signal,FLI1,"1.18 fold enrichment (6-mer frequency, TF over GST control)"
same,binding signal,ELK1,"1.19 fold enrichment (6-mer frequency, TF over GST control)"
same,binding signal,GABPA,"1.32 fold enrichment (6-mer frequency, TF over GST control)"
same,binding signal,ERG,"1.28 fold enrichment (6-mer frequency, TF over GST control)"
same,binding signal,ELF1,"1.38 fold enrichment (6-mer frequency, TF over GST control)"
same,binding signal,EHF,"1.21 fold enrichment (6-mer frequency, TF over GST control)"
same,binding signal,SPI1,"1.25 fold enrichment (6-mer frequency, TF over GST control)"
same,binding signal,SPIB,"1.14 fold enrichment (6-mer frequency, TF over GST control)"
same,binding signal,ELK3,"1.12 fold enrichment (6-mer frequency, TF over GST control)"
same,binding signal,FEV,"1.22 fold enrichment (6-mer frequency, TF over GST control)"
same,binding signal,ETV5,"1.22 fold enrichment (6-mer frequency, TF over GST control)"
same,binding signal,HSF1,"1.06 fold enrichment (6-mer frequency, TF over GST control)"
same,binding signal,SPIC,"1.11 fold enrichment (6-mer frequency, TF over GST control)"
same,binding signal,ELF4,"1.26 fold enrichment (6-mer frequency, TF over GST control)"
same,binding signal,ELK4,"1.2 fold enrichment (6-mer frequency, TF over GST control)"
same,binding signal,ETV2,"1.14 fold enrichment (6-mer frequency, TF over GST control)"
same,binding signal,ELF3,"1.3 fold enrichment (6-mer frequency, TF over GST control)"
same,binding signal,CRX,"1.05 fold enrichment (6-mer frequency, TF over GST control)"
same,binding signal,ETV1,"1.25 fold enrichment (6-mer frequency, TF over GST control)"
